Results from PubChem BioAssay (NCI).
The panel holds about 83,000 compounds, 20% with a hit somewhere; the sample as a whole holds those more often.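 Each cell line was grown in a 96-well plate and treated with one concentration of compound for 48 hours. Values below 10 were considered active.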 A number with no mark means an inactive call. The source made the active and inactive calls.

Key:
Experiment in all cases: NCI-60 one-dose screen, 48 h (100 = growth as untreated, 0 = no growth, -100 = all killed)
Details in all cases: 10 µM unless noted
NCI-H23 lung = tested on: NCI-H23 lung
NCI-H226 lung = tested on: NCI-H226 lung
NCI-H322M lung = tested on: NCI-H322M lung
HOP-62 NSCLC = tested on: HOP-62 NSCLC
NCI-H460 lung = tested on: NCI-H460 lung
HOP-92 NSCLC = tested on: HOP-92 NSCLC
NCI-H522 lung = tested on: NCI-H522 lung
A549/ATCC NSCLC = tested on: A549/ATCC NSCLC
786-0 renal = tested on: 786-0 renal
COLO 205 colon = tested on: COLO 205 colon
DU-145 prostate = tested on: DU-145 prostate
K-562 leukemia = tested on: K-562 leukemia
MALME-3M melanoma = tested on: MALME-3M melanoma
MDA-MB-231 breast = tested on: MDA-MB-231 breast
RXF 393 renal = tested on: RXF 393 renal
SF-268 CNS = tested on: SF-268 CNS
SF-295 CNS = tested on: SF-295 CNS
SF-539 CNS = tested on: SF-539 CNS
UACC-257 melanoma = tested on: UACC-257 melanoma
M14 melanoma = tested on: M14 melanoma

COc1cnc2c(c1)C(=O)c1c-2n(CCCNCCN2CCOCC2)c(=O)c2cc([N+](=O)[O-])ccc12
growth (NCI-H23 lung): -21.7% (active) | growth (NCI-H226 lung): -52.7% (active) | growth (NCI-H322M lung): 6.04% (active) | growth (HOP-62 NSCLC): -0.313% (active) | growth (NCI-H460 lung): -55.2% (active) | growth (HOP-92 NSCLC): -4.05% (active) | growth (NCI-H522 lung): -19.9% (active) | growth (A549/ATCC NSCLC): -72.1% (active) | growth (786-0 renal): -53.6% (active) | growth (COLO 205 colon): -2.78% (active) | growth (DU-145 prostate): 2.63% (active) | growth (K-562 leukemia): 0.36% (active) | growth (MALME-3M melanoma): -11.7% (active) | growth (MDA-MB-231 breast): 2.48% (active) | growth (RXF 393 renal): -32.3% (active) | growth (SF-268 CNS): 12.3% | growth (SF-295 CNS): 1.52% (active) | growth (SF-539 CNS): -1.79% (active) | growth (UACC-257 melanoma): 5.34% (active) | growth (M14 melanoma): 6.27% (active)

Cc1cc(N2CCCC2)nc(N(CCNc2ccnc3cc(Cl)ccc23)Cc2ccco2)n1
growth (NCI-H23 lung): 9.57% (active) | growth (NCI-H226 lung): 24.9% | growth (NCI-H322M lung): 19.7% | growth (HOP-62 NSCLC): 43.3% | growth (NCI-H460 lung): 15.8% | growth (HOP-92 NSCLC): -15% (active) | growth (NCI-H522 lung): 49.9% | growth (A549/ATCC NSCLC): 48% | growth (786-0 renal): 4.55% (active) | growth (COLO 205 colon): 15.9% | growth (DU-145 prostate): 50.3% | growth (K-562 leukemia): -1.93% (active) | growth (MALME-3M melanoma): 28.2% | growth (MDA-MB-231 breast): 11.7% | growth (RXF 393 renal): -0.497% (active) | growth (SF-268 CNS): 55.5% | growth (SF-295 CNS): 18.8% | growth (SF-539 CNS): -10.7% (active) | growth (UACC-257 melanoma): 69.8% | growth (M14 melanoma): -63.2% (active)

NC1=NN=C2N(N)C(=O)c3cnn(-c4ccccc4)c3N2c2nc(-c3ccccc3)cc(-c3ccccc3)c21
growth (NCI-H23 lung): 94.1% | growth (NCI-H226 lung): 87.4% | growth (NCI-H322M lung): 103% | growth (HOP-62 NSCLC): 96.8% | growth (NCI-H460 lung): 103% | growth (HOP-92 NSCLC): 96.7% | growth (NCI-H522 lung): 74.9% | growth (A549/ATCC NSCLC): 100% | growth (786-0 renal): 104% | growth (COLO 205 colon): 116% | growth (DU-145 prostate): 108% | growth (K-562 leukemia): 92.9% | growth (MALME-3M melanoma): 120% | growth (MDA-MB-231 breast): 89.4% | growth (RXF 393 renal): 138% | growth (SF-268 CNS): 105% | growth (SF-295 CNS): 94.6% | growth (SF-539 CNS): 103% | growth (UACC-257 melanoma): 108% | growth (M14 melanoma): 99.2%

CCC(=O)c1c(C)[nH]c(C)c1C
growth (NCI-H23 lung): 94% | growth (NCI-H226 lung): 101% | growth (NCI-H322M lung): 94.6% | growth (HOP-62 NSCLC): 77.8% | growth (NCI-H460 lung): 55.5% | growth (HOP-92 NSCLC): 107% | growth (NCI-H522 lung): 56.2% | growth (A549/ATCC NSCLC): 86.2% | growth (786-0 renal): 99.2% | growth (COLO 205 colon): 89.4% | growth (DU-145 prostate): 0.904% (active) | growth (K-562 leukemia): 110% | growth (MALME-3M melanoma): 116% | growth (MDA-MB-231 breast): 95.8% | growth (RXF 393 renal): 80.4% | growth (SF-268 CNS): 90.7% | growth (SF-295 CNS): 68.3% | growth (SF-539 CNS): 105% | growth (UACC-257 melanoma): 99% | growth (M14 melanoma): 90.4%

Cn1cc(-c2csc(-c3cn(CCNC(=O)OC(C)(C)C)c4ccccc34)n2)c2cccnc21
growth (NCI-H23 lung): 65.7% | growth (NCI-H226 lung): 55.9% | growth (NCI-H322M lung): 90.1% | growth (HOP-62 NSCLC): 72.5% | growth (NCI-H460 lung): 92.6% | growth (HOP-92 NSCLC): 56.6% | growth (NCI-H522 lung): 52.6% | growth (A549/ATCC NSCLC): 78.8% | growth (786-0 renal): 93.6% | growth (COLO 205 colon): 73.3% | growth (DU-145 prostate): 101% | growth (K-562 leukemia): 56.2% | growth (MALME-3M melanoma): 82.8% | growth (MDA-MB-231 breast): 82.9% | growth (RXF 393 renal): 105% | growth (SF-268 CNS): 90.5% | growth (SF-295 CNS): 97.7% | growth (SF-539 CNS): 93.1% | growth (UACC-257 melanoma): 92.2% | growth (M14 melanoma): 61.1%

NCCn1cc(-c2nc(-c3c[nH]c4ncccc34)cs2)c2cc(F)ccc21
growth (NCI-H23 lung): 76.7% | growth (NCI-H226 lung): 74.5% | growth (NCI-H322M lung): 76.9% | growth (HOP-62 NSCLC): 73.6% | growth (NCI-H460 lung): 51.3% | growth (HOP-92 NSCLC): 49.1% | growth (NCI-H522 lung): 90.7% | growth (A549/ATCC NSCLC): 61.7% | growth (786-0 renal): 87.5% | growth (COLO 205 colon): 49.2% | growth (DU-145 prostate): 93.9% | growth (K-562 leukemia): 22.6% | growth (MALME-3M melanoma): 78.6% | growth (MDA-MB-231 breast): 63.9% | growth (RXF 393 renal): 86.7% | growth (SF-268 CNS): 82.1% | growth (SF-295 CNS): 96.7% | growth (SF-539 CNS): 82.7% | growth (UACC-257 melanoma): 93.8% | growth (M14 melanoma): 86.2%

C/C(=C(/c1ccccc1)c1ccc(N2C(=O)c3cccc4c(NCc5ccccc5)ccc(c34)C2=O)cc1)c1ccccc1
growth (NCI-H23 lung): 89.8% | growth (NCI-H226 lung): 89.1% | growth (NCI-H322M lung): 97.6% | growth (HOP-62 NSCLC): 100% | growth (NCI-H460 lung): 99.8% | growth (HOP-92 NSCLC): 89% | growth (NCI-H522 lung): 93.1% | growth (A549/ATCC NSCLC): 92.6% | growth (786-0 renal): 103% | growth (COLO 205 colon): 112% | growth (DU-145 prostate): 101% | growth (K-562 leukemia): 85.8% | growth (MALME-3M melanoma): 96.3% | growth (MDA-MB-231 breast): 96.1% | growth (RXF 393 renal): 112% | growth (SF-268 CNS): 102% | growth (SF-295 CNS): 96.2% | growth (SF-539 CNS): 98.6% | growth (UACC-257 melanoma): 106% | growth (M14 melanoma): 89.1%

Brc1ccc(Cn2nnnc2-c2ccn(-c3ccccc3)n2)cc1
growth (NCI-H23 lung): 62.3% | growth (NCI-H226 lung): 62.8% | growth (NCI-H322M lung): 76.8% | growth (HOP-62 NSCLC): 74.3% | growth (NCI-H460 lung): 73.8% | growth (HOP-92 NSCLC): 63.8% | growth (NCI-H522 lung): -1.66% (active) | growth (A549/ATCC NSCLC): 67.8% | growth (786-0 renal): 82.8% | growth (COLO 205 colon): 96.6% | growth (DU-145 prostate): 85.8% | growth (K-562 leukemia): 46.2% | growth (MALME-3M melanoma): 103% | growth (MDA-MB-231 breast): 73.5% | growth (RXF 393 renal): 87.1% | growth (SF-268 CNS): 73.2% | growth (SF-295 CNS): 50.5% | growth (SF-539 CNS): 80.8% | growth (UACC-257 melanoma): 28.8% | growth (M14 melanoma): 83.4%
